According to PubChem BioAssay AID588334 (Broad Institute, 2011):
In all, about 300,000 compounds went through this assay and about 2,300 (0.77%) were called active.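 The calls were made as follows: active = mean activation of at least 80% with every replicate also reaching 80%; inconclusive = mean reaches 80% but some replicate falls short; inactive = the rest.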 Only a selection was taken, and actives are over-represented in it overall.

Assay: MITF-driven TRPM1 luciferase induction in melanoma cells – cell-based, SK-MEL-5, single point, primary screen (AID 588334);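 also: 0% = neutral control wells and 100% = parthenolide positive control wells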
Details: SK-MEL-5 TRPM1-promoter luciferase, 24 h; at 12.5 µM; hits give high values; % of positive control, neutral wells = 0
In the case of `COC(=O)c1ccc(CNC(=O)Cn2cc(C)c(=O)[nH]c2=O)cc1`, the activation is reported as 2.68% (inactive).
With `COc1ccc(CC(=O)N[C@@H]2c3cc(OC)c(OC)cc3C[C@H]2OCc2ccccc2)cc1` the activation was -0.621% (inactive).
In the case of `O=C(NC(=S)NC1CCCCC1)c1ccc(Cl)cc1`, the activation is reported as 138% (active).
With `COc1cccc(C=CC(=O)C=CC=Cc2ccccc2)c1` the activation was -4.72% (inactive).
With `O=C(Nc1cccc(F)c1)NC1CCCc2ccccc21` (stereo not given) the activation was 11.6% (inactive).
In the case of `Cc1cc(CN(C)C(=O)c2cc(COc3ccc(C)c(C)c3)on2)n[nH]1`, the activation is reported as 11.7% (inactive).
In the case of `S=C(Nc1ccccc1)Nc1ccc2ccccc2c1`, the activation is reported as 1.98% (inactive).
In the case of `Cn1c(N)cc(=O)n(C)c1=S`, the activation is reported as -8.41% (inactive).
For `O=C(CSc1nnc(-c2ccco2)n1CC1CCCO1)c1ccccc1` (stereo not given), the activation was 5.67% (inactive).
For `COc1ccc(/C=N/Nc2nc3ccccc3o2)cc1OC`, the activation was 56.1% (inactive).
With `O=C(Nc1cccc(F)c1)NC1CCCCCCC1` the activation was 119% (active).
For `COc1ccc(S(=O)(=O)N(C)C)cc1NC(=O)CSc1ncccn1`, the activation was 0.656% (inactive).
With `Cc1nc2cc(NC(=O)NC3CC3)ccc2n1C` the activation was 13.8% (inactive).
In the case of `CCCn1nnc2sc3c(c2c1=O)CCC(C)C3` (stereo not given), the activation is reported as 99.2% (active).
In the case of `NN=C(NN=Cc1ccccc1)c1ccccc1`, the activation is reported as 35.2% (inactive).
With `Cc1cc(/C=C2/SC(=O)N(CC(=O)OC(C)C)C2=O)c(C)n1C` the activation was 97.9% (active).
In the case of `O=C(NCCSc1ccccc1)c1ccco1`, the activation is reported as 61.4% (inactive).
For `CCCCNc1c(-c2ccc(OC)c(Sc3ccc(OC)cc3)c2)nc2ccc(Cl)cn12`, the activation was 4.02% (inactive).
With `CN(c1ccc(C(=O)NCCC2=CCCCC2)cc1)S(C)(=O)=O` the activation was 45.6% (inactive).
With `C[C@@H]1NS(=O)(=O)c2cc(Cl)ccc2O[C@@H]1c1ccccc1` the activation was 2.48% (inactive).
For `Cc1ccc(C(=O)Oc2coc(CSc3nnc(NC(=O)c4cccs4)s3)cc2=O)cc1C`, the activation was 0.796% (inactive).
In the case of `CCOc1ccccc1/C=N/Nc1nc2ccccc2o1`, the activation is reported as 13.3% (inactive).
With `Cc1cc(NC(=O)c2ccc(F)cc2)ccc1NC(=O)c1ccco1` the activation was 10.4% (inactive).
In the case of `O=C(O)c1ccc(S(=O)(=O)c2ccccc2)s1`, the activation is reported as -11% (inactive).
For `O=C(c1ccc(F)cc1)N1CCCC(c2nc(-c3cccs3)no2)C1` (stereo not given), the activation was -6.36% (inactive).
